Screening data from PubChem.
Compounds with a hit are over-represented: about 21% of the library has one in this group of screens.
RORgamma inh: inhibitors of mouse ROR gamma transcriptional activity; P51450; Drosophila S2 Gal4-RORgamma UAS-luciferase reporter, 20 h; Potency, µM (titrated, usually from 53.6 µM), inactives show at the top dose activity change, negative = inhibition, actives largely listed as inhibitors; actives 5.4% (n = 310,000); also: potency is read from the fitted curve at half-maximal effect; nearly all actives have a fitted effect of over 60% in size
Target sequence (P51450 whole entry, looked up, the tested form may be a part): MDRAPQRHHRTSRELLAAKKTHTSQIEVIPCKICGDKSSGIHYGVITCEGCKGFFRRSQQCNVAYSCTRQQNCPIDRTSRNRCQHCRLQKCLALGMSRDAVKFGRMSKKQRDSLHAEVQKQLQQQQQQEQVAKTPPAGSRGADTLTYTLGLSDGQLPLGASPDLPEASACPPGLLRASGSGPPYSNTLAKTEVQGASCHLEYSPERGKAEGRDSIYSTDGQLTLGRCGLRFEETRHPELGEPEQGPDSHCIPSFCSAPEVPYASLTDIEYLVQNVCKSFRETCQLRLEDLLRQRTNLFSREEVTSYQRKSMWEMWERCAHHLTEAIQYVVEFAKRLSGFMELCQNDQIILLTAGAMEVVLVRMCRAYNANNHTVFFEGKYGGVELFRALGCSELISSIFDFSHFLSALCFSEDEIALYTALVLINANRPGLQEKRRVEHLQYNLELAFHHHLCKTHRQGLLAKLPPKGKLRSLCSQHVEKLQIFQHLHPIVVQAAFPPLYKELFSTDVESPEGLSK
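A Gal4/UAS one-hybrid system in insect cells: metallothionein-promoter Gal4–ROR gamma fusion plus Photinus luciferase reporter. Copper sulfate 700 uM final, 20 hr ambient incubation, luminescent detection after 10 min with reagent.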
VP16 counter: Gal4-VP16 reporter inhibition counter-screen; actives 3.5% (n = 310,000); Drosophila S2 Gal4-VP16 UAS-luciferase, luminescence, 20 h; Potency, µM (series often up to 53.6 µM), for the others: at the highest dose activity, negative = inhibition, most hits filed as inhibitors; AID 2546;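 also: Gal4-VP16 expression switched on by copper sulfate through the metallothionein promoter; potency is read from the fitted curve at half-maximal effect; nearly all actives have a fitted effect of over 50% in size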
TDP1 cell CPT: DT40-hTDP1 cell growth loss with CPT; AID 686979; chicken DT40 Tdp1-/-;hTDP1 cells + 20 nM CPT, ATP luminescence, 48 h; actives 12% (n = 420,000); Potency, µM (series often up to 46.2 µM), without a hit: top-dose activity change, negative = growth inhibition, usual class: inhibitors; also: potency is read from the fitted curve at half-maximal effect; nearly all actives have a fitted effect of over 55% in size
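Chicken DT40 Tdp1-/- cells complemented with human TDP1, 400 cells/well, exposed to compounds plus 20 nM camptothecin for at least 48 h at 37 C; viability read as ATP content by CellTiter-Glo luminescence.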
IL1B secr inh: inhibitors of inflammasome signaling (IL-1 beta secretion). THP-1 LPS/ATP IL-1B secretion, AlphaLISA, 16 h; hits give low values. activity change, % at 57.5 µM. actives 4.7% (n = 360,000). AID 743279; in the data active = activity change below about -50%; inconclusive = mostly about -30% to -49%
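THP-1 cells pretreated 1 hr with compounds (up to 57.5 uM final), then stimulated with LPS (250 ng/mL final) plus ATP (1.25 mM final); secreted IL-1B measured by AlphaLISA after 16 hr, decreased signal indicating inhibition.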
ELG1 DNA repair: inhibitors of ELG1-dependent DNA repair in HEK293T cells; HEK293T ELG1-luciferase reporter, luminescence, 16 h; DNA damage induced by 5-fluorouridine; Potency, µM (doses to about 46.1 µM), inactives show at the highest dose activity change, negative = inhibition, most hits filed as inhibitors; actives 2.3% (n = 330,000); AID 504467; also: potency is read from the fitted curve at half-maximal effect; nearly all actives have a fitted effect of over 55% in size
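5-Fluorouridine DNA damage + compound/DMSO, 2,000 cells/well, 16 h, 37 °C/5% CO2. ONE-Glo, 30 min RT, luminescence. Readout = decrease in reporter signal.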
TDP1 cell noCPT: qHTS for Inhibitors of human tyrosyl-DNA phosphodiesterase 1 (TDP1): qHTS in cells in absence of CPT. DT40 Tdp1-/- hTDP1 cells, no CPT, ATP luminescence, 48 h. Potency, µM (series often up to 46.2 µM), for the others: at the top dose activity change, negative = growth inhibition, hits mostly inhibitors. actives 15% (n = 420,000); also: potency is read from the fitted curve at half-maximal effect; nearly all actives have a fitted effect of over 55% in size
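Seeded 400 DT40-hTDP1 cells/well (vehicle DMSO, no 20 nM CPT); pinned compounds; ≥48 hr at 37 °C; CellTiter-Glo luminescence as viability measure.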
Starred values were filed as active, the others as inactive; i = inactive; ? = inconclusive; . = no result shown; [ ] = remark or other dose. Unless noted, calls follow the shape of the dose curve; as a rule, active = well fitted curve in the direction sought with a large enough effect; inconclusive = small, poorly fitted or top-dose-only effect, or another doubt; inactive = no such curve, though single readings can be large; an effect the other way counts as inactive or inconclusive. % is scaled to controls: 0 for no effect and ±100 for the full control effect.

SMILES | RORgamma inh | VP16 counter | TDP1 cell CPT | IL1B secr inh | ELG1 DNA repair | TDP1 cell noCPT
COc1ccc(-c2nnc(C3CCN(C(=O)c4ccccc4F)CC3)o2)cc1 | . | . | 5.2µM* | . | . | 4.6µM*
CN1C(=O)C(O)(CC(=O)c2ccccc2O)c2cc(Br)ccc21 (stereo not drawn) | -2% | -3% | 5.2µM* | 50 | 10% | 5.8µM*
O=C1C2C3C=CC(C3)C2S(=O)(=O)C2C3C=CC(C3)C12 (stereo not drawn) | . | . | -9% | 6 | . | -5%
COc1ccc(NS(=O)(=O)c2cc(Br)cc3c2N(C(C)=O)CC3)cc1 | 17% | -3% | 8.2µM* | 58 | -25% | 12µM*
CN(c1ccc(C(=O)Nc2cccc(O)c2)cc1)S(=O)(=O)c1ccccc1 | ? | 0% | ? | -17 | ? | ?
O=C(CSCc1nc2ccccc2[nH]1)Nc1ccc2ccccc2c1 | -16% | 2% | -5% | 0 | ? | -18%
Cc1cccc(Cn2c(CNS(=O)(=O)c3ccc(C(C)C)cc3)nc3cccnc32)c1 | . | . | ? | . | . | 15µM*
CC1CCN(C(=O)CSc2nc3c(c(=O)n2C)SC(C)C3)CC1 (stereo not drawn) | 4% | -2% | ? | i | -2% | 21µM*
O=C(NNc1nc2ccccc2s1)Nc1ccccc1 | ? | -27% | -6% | 23 | ? | -16%
O=C1[C@H]2CCCC[C@H]2C(=O)N1CCCCN1CCN(c2nsc3ccccc23)CC1 | -6%[10 µM] | 1% | 21µM* | -65* | . | 13µM*
COc1ccc(CN2C(=O)C(CC(=O)NCCCCc3ccccc3)CC(C(=O)N(C(C)C)C(C)C)=C2C)cc1 (stereo not drawn) | . | . | 13µM* | -27 | . | 12µM*
COc1cc(=O)n2c(c1C(=O)NC(C)c1ccco1)CCN(CC=C(C)C)CC2 (stereo not drawn) | . | . | -12% | . | . | -5%
Cc1ccc(C)c(NS(=O)(=O)c2c(C)nc3sccn3c2=O)c1 | -16% | -1% | -3% | 7 | 17% | -14%
